{
  "source": "PubChem BioAssay (Tox21)",
  "note": "Several values for one entry are separate records, joined by “and”; a condition that tells them apart may be missing. Identical values can stand only once. Inconclusive results are not listed. Where a structure was tested more than once in an assay, its records may differ in their call. Activity calls are given as the source filed them. Calls come from the whole dose curve; as a rule, active = well fitted inhibition curve with a large enough effect in the repeat runs; inconclusive = weak or mixed curves; inactive = no such curve, though single readings can be large or run the other way. % is set by controls: 0 for no effect and ±100 for the full control effect; potency is the fitted concentration of half-maximal effect.",
  "data": [
    {"molecular_target": "Cytochrome P450 2C9 (Homo sapiens) (UniProt P11712)", "sequence (P11712 whole entry, looked up)": "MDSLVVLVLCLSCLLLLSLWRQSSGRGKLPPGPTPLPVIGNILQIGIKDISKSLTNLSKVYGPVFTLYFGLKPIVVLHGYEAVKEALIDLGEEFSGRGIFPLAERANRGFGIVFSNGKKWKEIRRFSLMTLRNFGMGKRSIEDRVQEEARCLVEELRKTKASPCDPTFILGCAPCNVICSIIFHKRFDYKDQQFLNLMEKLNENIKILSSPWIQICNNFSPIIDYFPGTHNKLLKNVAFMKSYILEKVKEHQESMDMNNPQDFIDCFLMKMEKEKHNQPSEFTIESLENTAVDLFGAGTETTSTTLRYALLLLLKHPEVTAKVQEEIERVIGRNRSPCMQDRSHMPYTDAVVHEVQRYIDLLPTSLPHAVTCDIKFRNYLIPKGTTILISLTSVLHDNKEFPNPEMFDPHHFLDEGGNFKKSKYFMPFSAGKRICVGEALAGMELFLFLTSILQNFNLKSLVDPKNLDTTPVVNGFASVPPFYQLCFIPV", "experiment": "Cytochrome P450 Family 2 Subfamily C Member 9 (CYP2C9) small molecule antagonists: luciferase reporter qHTS assay (AID 1671198); note: nearly all actives have a fitted effect of over 50% in size", "conditions": "P450-Glo CYP2C9 enzyme assay, luciferin luminescence; series mostly up to 115 µM; activity change, negative = inhibition: at the top concentration", "description": "U.S. Tox21 Program National Center for Advancing Translational Sciences [NCATS] U.S. Environmental Protection Agency [EPA] National Institutes of Environmental Health Sciences [NIEHS] National Toxicology Program [NTP] U.S. Food and Drug Administration [FDA] Tox21 Assay Overview: Cytochrome P450 (CYP) enzymes are membrane-bound hemeproteins that play a key role in metabolism of drugs and xenobiotics. Evaluation of the effect of chemicals on CYP isozymes is useful to minimize the adverse drug reactions and toxicities in drug development process. Tox21 chemicals were tested for their effect on CYP enzyme activities by using P450-Glo (TM) screening systems (Promega Corporation, Madison, WI). These systems provide a luminescent method containing proluciferin substrates and are converted to luciferin products by CYP isozymes. The luciferin products formed are detected with a luciferin detection reagent, and the amount of light produced is proportional to CYP activity. P450-Glo (TM) CYP2C9 screening system (Catalog. No. V9790) was used to detect the compounds that interfere in CYP2C9 activity.\nTox21 Assay Protocol Summary: Two ul of enzyme-substrate mix was dispensed into medium binding white/solid 1536-well plates (Greiner Bio-One North America Inc., Monroe, NC) using a BioRaptr Flying Reagent Dispenser (FRD, Beckman Coulter, Brea, CA). […] The assay plates were incubated at room temperature for 10 min. Then 2 ul of NADPH regeneration solution was added to each well of the assay plates using an FRD and incubated at 37C for 1 h. The reaction was stopped by adding 4 ul of detection reagent using an FRD and after 20 min incubation at room temperature the luminescence signal was measured using a ViewLux plate reader (Perkin Elmer, Shelton, CT). Data were expressed as relative luminescence units.", "values": [
      {"compound": "COc1nc(NC(C)C)nc(NC(C)C)n1", "Potency": "inactive"},
      {"compound": "OC[C@@H](O)[C@H]1O[C@@H]2O[C@H](C(Cl)(Cl)Cl)O[C@@H]2[C@H]1O", "activity change, negative = inhibition": "-19.3% (inactive)"},
      {"compound": "ClC(Cl)c1ccccc1", "Potency": "inactive"},
      {"compound": "OCC(O)CCl", "note": "(stereo not given)", "activity change, negative = inhibition": "-9.12% (inactive)"},
      {"compound": "Cc1cc(O)ccc1Cl", "Potency": "inactive"},
      {"compound": "O=C(O)c1cc(Oc2ccc(C(F)(F)F)cc2Cl)ccc1[N+](=O)[O-]", "Potency": "21.9 µM (active) and 35.6 µM (active) and 31.9 µM (active)"},
      {"compound": "Sc1ccccc1", "Potency": "32.2 µM (active) and 31.9 µM (active) and 56.4 µM (active)"},
      {"compound": "CCNc1nc(Cl)nc(NC(C)C)n1", "Potency": "inactive"},
      {"compound": "C=CCN=C=S", "activity change, negative = inhibition": "-7.36% (inactive)"},
      {"compound": "CCCCCCCCCCCCCCCCCC(=O)O", "Potency": "1.12 µM (active) and inactive"},
      {"compound": "Nc1ccc(N)cc1", "Potency": "11.3 µM (active) and 28.3 µM (active) and 8.71 µM (active)"},
      {"compound": "O=[N+]([O-])c1cc([As](=O)(O)O)ccc1O", "Potency": "inactive"},
      {"compound": "C[C@]12CC[C@H](O)CC1=CC[C@@H]1[C@@H]2CC[C@]2(C)C(=O)CC[C@@H]12", "Potency": "44.8 µM (active) and 31.7 µM (active) and 19.5 µM (active)"},
      {"compound": "COS(=O)(=O)OC", "Potency": "inactive"},
      {"compound": "FC(F)(F)c1ccc(Cl)cc1", "Potency": "inactive"},
      {"compound": "OCc1ccco1", "Potency": "inactive and 44.8 µM (active)"},
      {"compound": "Clc1cnc(Oc2ccc(Oc3ncc(Cl)cc3Cl)cc2)c(Cl)c1", "Potency": "inactive"},
      {"compound": "CN(C)C(=O)Nc1cccc(C(F)(F)F)c1", "activity change, negative = inhibition": "-1.82% (inactive)"},
      {"compound": "N#Cc1ccccn1", "Potency": "inactive"},
      {"compound": "Cc1cc(Cl)ccc1OC(C)C(=O)O", "note": "(stereo not given)", "Potency": "44.1 µM (active) and inactive"},
      {"compound": "ClCCOCCCl", "Potency": "inactive"},
      {"compound": "CNCC(O)c1ccc(O)cc1", "note": "(stereo not given)", "activity change, negative = inhibition": "9.85% [at 53 µM] (inactive)"},
      {"compound": "C=CC(=O)OCCCCCC(C)C", "Potency": "inactive"},
      {"compound": "O=S(=O)(O)OOS(=O)(=O)O", "Potency": "inactive"},
      {"compound": "CCCOC(=O)c1ccccc1C(=O)OCCC", "Potency": "32.2 µM (active) and 35.6 µM (active)"},
      {"compound": "NNc1ccccc1", "Potency": "39.5 µM (active) and 39.8 µM (active) and 50.2 µM (active)"},
      {"compound": "C/C=C/c1ccc2c(c1)OCO2", "Potency": "inactive"},
      {"compound": "CCOC(=O)CC(SP(=O)(OC)OC)C(=O)OCC", "note": "(stereo not given)", "Potency": "67.5 µM (active) and 71 µM (active)"},
      {"compound": "O=C/C=C/c1ccccc1", "activity change, negative = inhibition": "4.14% (inactive)"},
      {"compound": "COP(=S)(OC)SCN1C(=O)c2ccccc2C1=O", "Potency": "4.02 µM (active) and 2.52 µM (active) and 1.74 µM (active)"},
      {"compound": "COC(=O)Nc1cccc(OC(=O)Nc2cccc(C)c2)c1", "Potency": "inactive"},
      {"compound": "Cc1cccc(C)c1N", "activity change, negative = inhibition": "-14.8% (inactive)"},
      {"compound": "Nc1ncc([N+](=O)[O-])s1", "Potency": "63.3 µM (active)"},
      {"compound": "CCSC(=O)N1CCCCCC1", "Potency": "38.8 µM (active) and inactive"},
      {"compound": "CCOP(=S)(OCC)Oc1ccc([N+](=O)[O-])cc1", "Potency": "1.61 µM (active) and 976 nM (active)"},
      {"compound": "COC(C)(C)CCCC(C)C/C=C/C(C)=C/C(=O)OC(C)C", "note": "(stereo not given)", "Potency": "62.2 µM (active) and 17.4 µM (active)"},
      {"compound": "Nc1ccc([As](=O)(O)O)cc1", "Potency": "inactive"},
      {"compound": "CC(C)(C)C(=O)CCl", "Potency": "inactive"},
      {"compound": "C=C(C)C(=O)OCC(CC)CCCC", "note": "(stereo not given)", "activity change, negative = inhibition": "-9.46% (inactive)"},
      {"compound": "Cc1cccc(C)c1NC(=O)CN1CCCC1=O", "Potency": "inactive"}
    ]}
  ]
}
